This is part of a sample that, as a whole, favours compounds with a hit. Of some 83,000 tested, about 20% had one in any assay.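 A percent growth of 40 corresponds to 60% growth inhibition; 0 means no net growth; -100 means all cells died. Active threshold: below 10.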 Values without a mark were called inactive. The source made the active and inactive calls.

In PubChem BioAssay (NCI) one finds growth data, which are given here for 8 compounds.

Among the test systems are HCT-15 colon; HT29 colon; SNB-75 CNS; SNB-19 CNS; U251 CNS; PC-3 prostate; SK-MEL-5 melanoma; UACC-62 melanoma; LOX IMVI melanoma; SK-MEL-28 melanoma; SK-MEL-2 melanoma; EKVX NSCLC; SN12C renal; UO-31 renal; TK-10 renal; ACHN renal; CAKI-1 renal; A498 renal; CCRF-CEM leukemia; MOLT-4 leukemia.
What all share (assay): NCI-60 one-dose screen, 48 h (100 = growth as untreated, 0 = no growth, -100 = all killed)
Holding throughout (settings): 10 µM unless noted

For `Cn1c(=O)c2[nH]c(=S)n(Cc3ccccc3)c2n(C)c1=O`, the growth in the assay on HCT-15 colon is 102%; with HT29 colon it was 111%; with SNB-75 CNS, 84.9%; in the assay with SNB-19 CNS, 99.1%; in the assay with U251 CNS it was 110%; in the assay with PC-3 prostate, 98.2%. The growth was 102% with SK-MEL-5 melanoma; 91.8% in the assay on UACC-62 melanoma; 88.1% in the assay on LOX IMVI melanoma; 122% in the assay with SK-MEL-28 melanoma; 104% in the assay on SK-MEL-2 melanoma; 125% with EKVX NSCLC. The growth was 99% in the assay with SN12C renal; 91.4% in the assay on UO-31 renal; 104% in the assay on TK-10 renal; 96.1% with ACHN renal; 111% with CAKI-1 renal; 92.8% in the assay on A498 renal. Moreover, the growth with CCRF-CEM leukemia was 113%; with MOLT-4 leukemia, 81.9%.
For the compound `CC(NC(=O)Oc1cccc2ccccc12)c1ccccc1` (stereo not drawn), the growth is 100% in the assay on HCT-15 colon; 104% in the assay with HT29 colon; 87.4% with SNB-75 CNS; 105% in the assay with SNB-19 CNS; 90.7% in the assay on U251 CNS; 84.9% with PC-3 prostate. The growth in the assay on SK-MEL-5 melanoma is 97%; in the assay on UACC-62 melanoma it was 89.2%; with LOX IMVI melanoma, 87.2%; with SK-MEL-28 melanoma it was 110%; in the assay with SK-MEL-2 melanoma, 107%; with EKVX NSCLC it was 107%. Also, the growth with SN12C renal is 97.4%; in the assay on UO-31 renal, 61.1%; with TK-10 renal it was 105%; with ACHN renal, 98.9%; in the assay on CAKI-1 renal, 121%; in the assay with A498 renal, 106%. In addition, the growth is 72% with CCRF-CEM leukemia and 68.9% in the assay on MOLT-4 leukemia.
Regarding `CC(=O)Nc1cc2c3c(cccc3c1)-c1ccccc1-2`, the growth in the assay on HCT-15 colon was 79.4%; in the assay on HT29 colon, 108%; with SNB-75 CNS it was 60.1%; in the assay on SNB-19 CNS, 91.2%; in the assay on U251 CNS, 75.3%; with PC-3 prostate it was 57.9%. Besides, the growth in the assay on SK-MEL-5 melanoma is 102%; with UACC-62 melanoma it was 89%; with LOX IMVI melanoma it was 75.9%; in the assay with SK-MEL-28 melanoma, 103%; with SK-MEL-2 melanoma it was 83.5%; with EKVX NSCLC it was 55.1%. Also, the growth is 31.6% in the assay on SN12C renal; 19.2% in the assay on UO-31 renal; 96.3% in the assay with TK-10 renal; 91.5% in the assay with ACHN renal; 33.5% in the assay with CAKI-1 renal; 58.7% with A498 renal. In addition, the growth in the assay with CCRF-CEM leukemia was 21.4%.
For `CC(=O)N1N=C(c2ccc(C(F)(F)F)cc2)CC1c1ccc2c(c1)OCO2` (stereo not drawn), the growth in the assay on HCT-15 colon is 81.1%; in the assay with HT29 colon, 47.4%; with SNB-75 CNS, 90%; in the assay with SNB-19 CNS, 91%; with U251 CNS, 94.6%; with PC-3 prostate, 73.9%. For the same compound, the growth is 95% in the assay on SK-MEL-5 melanoma; 65% with UACC-62 melanoma; 81.4% in the assay on LOX IMVI melanoma; 95.4% in the assay with SK-MEL-28 melanoma; 76.2% in the assay on SK-MEL-2 melanoma; 81.4% in the assay with EKVX NSCLC. Further, the growth with SN12C renal was 83.5%; in the assay on UO-31 renal, 55.9%; in the assay with TK-10 renal, 100%; in the assay with ACHN renal, 95.7%; in the assay with CAKI-1 renal, 70.8%; with A498 renal, 103%. In addition, the results for the growth in the assay with CCRF-CEM leukemia and in the assay on MOLT-4 leukemia were 83.3% and 77.9%, respectively.
As for `COc1ccc(CNC(=O)c2c(C)n([O-])c3cc(F)c(F)cc3[n+]2=O)cc1`, the growth in the assay on HCT-15 colon is 36.8%; in the assay on HT29 colon, 93%; with SNB-75 CNS, 93%; in the assay on SNB-19 CNS, 93.9%; with U251 CNS, 94.9%; in the assay on PC-3 prostate, 94%. Moreover, the growth is 97.5% in the assay on SK-MEL-5 melanoma; 87.7% with UACC-62 melanoma; 57.1% with LOX IMVI melanoma; 93.7% in the assay with SK-MEL-28 melanoma; 88.1% in the assay on SK-MEL-2 melanoma; 89.2% in the assay with EKVX NSCLC. The growth was 95.2% in the assay on SN12C renal; -32.4% (active) in the assay with UO-31 renal; 102% in the assay with TK-10 renal; 98.7% with ACHN renal; 152% in the assay with CAKI-1 renal; 95.1% in the assay on A498 renal. Further, the growth in the assay on CCRF-CEM leukemia was 90.8%; in the assay with MOLT-4 leukemia it was 97%.
On to `O=C(COc1cccc(/C=C2\Oc3ccc4ccccc4c3C2=O)c1)c1ccc([N+](=O)[O-])cc1`, for which the growth in the assay on HCT-15 colon is 89.5%; with HT29 colon, 96.5%; in the assay with SNB-75 CNS it was 81.4%; in the assay with SNB-19 CNS it was 100%; in the assay with U251 CNS, 94.5%; in the assay with PC-3 prostate, 75.6%. The growth in the assay with SK-MEL-5 melanoma was 87.2%; in the assay with UACC-62 melanoma it was 81.1%; with LOX IMVI melanoma, -30.3% (active); with SK-MEL-28 melanoma, 124%; in the assay with SK-MEL-2 melanoma, 44.3%; with EKVX NSCLC, 85.4%. The growth in the assay with SN12C renal is 98.2%; with UO-31 renal, -41.6% (active); in the assay on TK-10 renal, 99.9%; with ACHN renal, 98.4%; in the assay on CAKI-1 renal it was 69.3%; in the assay on A498 renal, 108%. The growth in the assay on CCRF-CEM leukemia is 35.7%; in the assay with MOLT-4 leukemia, 32%.
For the compound `Cc1ccc2c(c1)C(=O)/C(=C\Nc1ccc(C(N)=O)cc1)C(O)O2` (stereo not drawn), the growth was 85.9% with HCT-15 colon; 105% in the assay on HT29 colon; 74.8% in the assay with SNB-75 CNS; 106% with SNB-19 CNS; 85.6% with U251 CNS; 76.4% with PC-3 prostate. The growth is 104% in the assay on SK-MEL-5 melanoma; 106% in the assay with UACC-62 melanoma; 85.3% in the assay on LOX IMVI melanoma; 99.8% with SK-MEL-28 melanoma; 77.4% with SK-MEL-2 melanoma; 97.8% in the assay on EKVX NSCLC. Moreover, the growth in the assay on SN12C renal is 136%; with UO-31 renal, 79.3%; with TK-10 renal it was 120%; in the assay with ACHN renal it was 104%; in the assay with CAKI-1 renal, 82.3%; in the assay on A498 renal it was 115%. Moreover, the growth in the assay with CCRF-CEM leukemia is 78.3%.
As for `Nc1ccc2c(c1)Cc1cc(Cl)c(Cl)cc1-2`, the growth with HCT-15 colon was 51.5%; in the assay on HT29 colon it was 93.1%; in the assay with SNB-75 CNS, 84%; in the assay on SNB-19 CNS it was 46.2%; with U251 CNS, 34.6%; with PC-3 prostate, 68.5%. In addition, the growth in the assay on SK-MEL-5 melanoma was 43.4%; in the assay with UACC-62 melanoma, 63.4%; in the assay on LOX IMVI melanoma, 76.1%; in the assay on SK-MEL-28 melanoma it was 78.6%; in the assay with SK-MEL-2 melanoma, 47.5%; in the assay with EKVX NSCLC it was 48%. Also, the growth in the assay on SN12C renal was 57.2%; with UO-31 renal it was 63.6%; in the assay with TK-10 renal, 101%; in the assay on ACHN renal, 66.8%; in the assay on CAKI-1 renal, 65.4%; in the assay with A498 renal, 60.1%. Moreover, the growth in the assay on CCRF-CEM leukemia is 32.2%; with MOLT-4 leukemia, 70.2%.
